# Source: PubChem BioAssay (EPA / NIEHS)
# Records with an inconclusive call do not appear. Where a structure was tested more than once in an assay, its records may differ in their call. The source made the active and inactive calls. Rule for the calls, unless noted: active = hit-call score of the fitted dose curve at least 0.9, where 1 is the maximum; inconclusive = response in the unintended direction; inactive = score below 0.9.
# What was measured:
# [1] = system: Sodium/Iodide Symporter (NIS), SLC5A5 (gene 6528); assay: CPHEA_Stoker_NIS_Inhibition_RAIU: CPHEA's Radioactive Iodide Uptake (RAIU) Assay for Sodium/Iodide Symporter (NIS) Inhibition, Stoker and Laws Labs (AID 2283841)
# In short: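 hNIS-HEK293T-EPA cells incubated 2 h at room temperature with compound (0.001–100 uM, 0.5% DMSO) and 329 pM final 125I in HBSS/10 mM HEPES, pH 7.4. Intracellular 125I counted; normalised to DMSO maximal uptake, triplicate, three biological replicates.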
# [2] = CPHEA_Stoker_NIS_Cytotoxicity: Cytotoxicity Assessment for CPHEA's Radioactive Iodide Uptake (RAIU) Assay for Sodium/Iodide Symporter (NIS) Inhibition, Stoker and Laws Labs (AID 2283897);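 for AC50: active means loss of ATP signal versus DMSO meaning cytotoxicity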
# In short: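 hNIS-HEK293T-EPA cells, human NIS expressed in HEK293T, treated 2 h with chemicals (0.001–100 uM, 0.5% final DMSO). ATP content read by CellTiter-Glo luminescence; loss of signal analysed relative to DMSO.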
# [3] = CEETOX_H295R_11DCORT_noMTC: CeeTox H295R High-throughput Steroidogenesis Assay for 11-Deoxycortisol (11DCORT), maximum tolerated concentration (MTC) filtered results only (AID 2283911; active = hit-call score of the fitted dose curve at least 0.9, where 1 is the maximum; inactive = score below 0.9); settings: actives raise or lower the signal
# In short: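 HPLC-MS/MS read-out of 11-deoxycortisol after MTBE extraction of H295R medium. Cells: forskolin 10 uM pre-stimulation 48 h, chemical 48 h, 0.1% DMSO final. Bidirectional fit vs DMSO baseline; no MTC filtering.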
# [4] = CEETOX_H295R_OHPREG_noMTC: CeeTox H295R High-throughput Steroidogenesis Assay for OH-Pregnenolone (OHPREG), maximum tolerated concentration (MTC) filtered results only (AID 2283912; active = hit-call score of the fitted dose curve at least 0.9, where 1 is the maximum; inactive = score below 0.9); settings: actives raise or lower the signal
# In short: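 Medium 17alpha-hydroxypregnenolone quantified by reverse-phase HPLC-MS/MS after 48 h chemical exposure of forskolin-prestimulated (10 uM, 48 h) H295R, 0.1% DMSO final. Fitting bidirectional relative to DMSO; no maximum-tolerated-concentration filtering applied.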
# [5] = CEETOX_H295R_OHPROG_noMTC: CeeTox H295R High-throughput Steroidogenesis Assay for OH-Progesterone (OHPROG), maximum tolerated concentration (MTC) filtered results only (AID 2283914; active = hit-call score of the fitted dose curve at least 0.9, where 1 is the maximum; inactive = score below 0.9); settings: actives raise or lower the signal
# In short: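 After 48 h forskolin (10 uM) prestimulation, H295R adrenal cells received test chemical in 0.1% DMSO for 48 h. Medium 17alpha-hydroxyprogesterone was MTBE-extracted and measured by HPLC-MS/MS; gain or loss relative to DMSO, no MTT-based MTC filtering.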
# [6] = biological target: zebrafish Thyroid Hormone Receptor beta (TRb), thrb (gene 30607) (UniProt Q9PVE4); assay: ATG_zfTRb_XSP2: Attagene TRANS-FACTORIAL Multi-Species (XSP1) HepG2 Assay for zebrafish Thyroid Hormone Receptor beta (TRb) (AID 2283836);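 for AC50: potency for induction of reporter signal above DMSO so agonist direction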
# zebrafish Thyroid Hormone Receptor beta (TRb), thrb (gene 30607), sequence (Q9PVE4 whole entry, looked up): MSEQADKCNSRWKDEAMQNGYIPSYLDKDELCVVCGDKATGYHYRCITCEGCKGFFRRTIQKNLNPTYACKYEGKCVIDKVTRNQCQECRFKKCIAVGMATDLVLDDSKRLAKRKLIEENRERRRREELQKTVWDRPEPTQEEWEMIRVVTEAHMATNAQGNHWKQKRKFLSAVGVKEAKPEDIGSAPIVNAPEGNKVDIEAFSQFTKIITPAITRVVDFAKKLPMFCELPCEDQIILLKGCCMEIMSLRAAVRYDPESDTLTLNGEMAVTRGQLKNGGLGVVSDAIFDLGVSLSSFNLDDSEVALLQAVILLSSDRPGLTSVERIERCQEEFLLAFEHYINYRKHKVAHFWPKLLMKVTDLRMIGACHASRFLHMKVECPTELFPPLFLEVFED
# Experimental: (§1) ATG_XSP2_multi-species_TRANS is a cell-based, multiplexed assay created by modifying the existing Attagene TRANS-FACTORIAL system to include a panel of nuclear receptors from some or all the following species: human (Homo sapiens), mouse (Mus musculus), frog (Xenopus laevis), zebrafish (Danio rerio), chicken (Gallus gallus), and turtle (Chrysemys picta). The ECOTOX-FACTORIAL format uses HepG2, a human liver cell line, with measurements taken at 24 hours after chemical dosing in a 24-well plate. Xsp2 included 3 nM 6-alpha-fluorotestosterone and 1.5 nM norgestrel to stimulate the androgen receptor.ATG_zfTRb_XSP2 is one of 29 assay components measured or calculated from the ATG_XSP2_multi-species_TRANS assay. It is designed to make measurements of mRNA induction, a form of inducible reporter, as detected with fluorescence intensity signals by Reverse transcription polymerase chain reaction (RT-PCR) and Capillary electrophoresis technology.The assay endpoint ATG_zfTRb_XSP2 was analyzed in the positive analysis fitting direction relative to DMSO as the negative control and baseline of activity. Using a type of inducible reporter, measures of mRNA for gain-of-signal activity can be used to understand the reporter gene at the transcription factor-level as they relate to the gene TR. Furthermore, this assay endpoint can be referred to as a primary readout, because this assay has produced multiple assay endpoints where this one serves a reporter gene function. To generalize the intended target to other relatable targets, this assay endpoint is annotated to the nuclear receptor intended target family, where the subfamily is non-steroidal.
# (§2) Human liver HepG2 cells are transiently transfected with multiple reporter transcription units (MRTUs) in 6-well plates using FuGene 6 reagent (Roche; 3 ml FuGene/1 mg DNA). The MRTU constructs are regulated by a cis-regulating element (promoter). […] A major difference between the CIS and TRANS system is that in CIS activities of endogenous TFs are measured, whereas the TRANS assay evaluates changes in activities of exogenous, chimeric NR-Gal4 proteins. […] At the end of 24 hour incubation, total RNA was isolated using TriZol reagent (Invitrogen). The isolated RNA is then reverse-transcribed using oligo(dT) primer and Mo-MLV reverse transcriptase (Invitrogen) with DNAse I (Ambion) treatment for 30 min. The one-tenth of the produced cDNA was amplified by PCR using Taq DNA polymerase (Invitrogen) and two reporter sequence-specific primers. The PCR products were fluorescently labeled by primer extension with 6-arboxyfluorescein (6-FAM) 5'-labeled reporter sequence-specific primer (2 min at 95 C, 20 s at 68 C and 10 min at 72 C) and these products were digested with 5U of HpaI (New England Biolabs) for 2h at 37 C. The fragments were purified using Qiaquick PCR columns (Qiagen), analyzed on an ABI 3130xL genetic analyzer (Applied Biosystems) with peak positions identified by using a set of X-rhodamine (ROX)-labeled MapMarker1000 molecular weight standards (BioVentures). The raw capillary electrophoresis data was processed using Attagraph software (Attagene).
# [7] = biological target: human Thyroid hormone Receptor alpha (TRa), THRA (gene 7067) (UniProt P10827); assay: ATG_hTRa_XSP2: Attagene TRANS-FACTORIAL Multi-Species (XSP2) HepG2 Assay for human Thyroid hormone Receptor alpha (TRa) (AID 2283838)
# human Thyroid hormone Receptor alpha (TRa), THRA (gene 7067), sequence (P10827 whole entry, looked up, the tested form may be a part): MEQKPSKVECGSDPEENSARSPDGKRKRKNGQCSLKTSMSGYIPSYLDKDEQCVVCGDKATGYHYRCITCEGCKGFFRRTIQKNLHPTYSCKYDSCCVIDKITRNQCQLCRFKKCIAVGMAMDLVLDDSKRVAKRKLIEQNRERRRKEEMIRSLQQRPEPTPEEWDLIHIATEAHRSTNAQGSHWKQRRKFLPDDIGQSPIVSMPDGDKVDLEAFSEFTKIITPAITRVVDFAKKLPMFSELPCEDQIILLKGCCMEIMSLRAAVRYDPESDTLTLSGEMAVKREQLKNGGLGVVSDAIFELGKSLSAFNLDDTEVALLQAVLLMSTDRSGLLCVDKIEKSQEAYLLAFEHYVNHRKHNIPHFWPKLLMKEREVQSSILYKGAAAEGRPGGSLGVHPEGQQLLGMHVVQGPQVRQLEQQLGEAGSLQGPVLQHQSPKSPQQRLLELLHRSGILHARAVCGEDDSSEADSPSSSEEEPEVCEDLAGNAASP
# In short: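 Reporter transcripts were read by RT-PCR with fluorescent primer extension, HpaI digestion and capillary electrophoresis. These came from HepG2 cells carrying multiplexed TRa-Gal4 TRANS constructs, harvested 24 hours after dosing. The medium also held 6-alpha-fluorotestosterone (3 nM) and norgestrel (1.5 nM), and increases were fitted against DMSO.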
# [8] = biological target: frog Thyroid hormone Receptor alpha (TRa), thra-a (gene 397942) (UniProt P15204); assay: ATG_frTRa_XSP2: Attagene TRANS-FACTORIAL Multi-Species (XSP2) HepG2 Assay for frog Thyroid hormone Receptor alpha (TRa) (AID 2283839);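 for AC50: AC50 reflects induction of frog TRa-driven reporter mRNA above DMSO baseline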
# frog Thyroid hormone Receptor alpha (TRa), thra-a (gene 397942), sequence (P15204 whole entry, looked up): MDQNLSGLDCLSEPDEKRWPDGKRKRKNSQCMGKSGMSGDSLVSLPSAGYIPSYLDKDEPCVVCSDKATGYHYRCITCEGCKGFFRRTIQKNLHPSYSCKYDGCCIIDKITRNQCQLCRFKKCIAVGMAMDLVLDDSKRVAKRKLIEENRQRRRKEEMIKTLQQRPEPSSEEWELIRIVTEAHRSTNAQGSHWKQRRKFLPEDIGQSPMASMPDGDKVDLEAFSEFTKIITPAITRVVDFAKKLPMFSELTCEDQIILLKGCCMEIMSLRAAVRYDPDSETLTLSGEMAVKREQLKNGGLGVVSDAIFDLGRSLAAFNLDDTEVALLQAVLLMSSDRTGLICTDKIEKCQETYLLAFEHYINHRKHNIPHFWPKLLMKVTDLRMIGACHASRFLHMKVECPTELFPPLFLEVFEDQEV
# Experimental: as §1, with “receptor.ATG_frTRa_XSP2” for “receptor.ATG_zfTRb_XSP2”, “ATG_frTRa_XSP2” for “ATG_zfTRb_XSP2”
# as §2
# [9] = biological target: human Thyroid hormone Receptor beta (TRb), THRB (gene 7068) (UniProt P10828); assay: ATG_hTRb_XSP2: Attagene TRANS-FACTORIAL Multi-Species (XSP2) HepG2 Assay for human Thyroid hormone Receptor beta (TRb) (AID 2283840);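 note: actives raise reporter mRNA so potency reflects agonist-like gain of signal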
# human Thyroid hormone Receptor beta (TRb), THRB (gene 7068), sequence (P10828 whole entry, looked up, the tested form may be a part): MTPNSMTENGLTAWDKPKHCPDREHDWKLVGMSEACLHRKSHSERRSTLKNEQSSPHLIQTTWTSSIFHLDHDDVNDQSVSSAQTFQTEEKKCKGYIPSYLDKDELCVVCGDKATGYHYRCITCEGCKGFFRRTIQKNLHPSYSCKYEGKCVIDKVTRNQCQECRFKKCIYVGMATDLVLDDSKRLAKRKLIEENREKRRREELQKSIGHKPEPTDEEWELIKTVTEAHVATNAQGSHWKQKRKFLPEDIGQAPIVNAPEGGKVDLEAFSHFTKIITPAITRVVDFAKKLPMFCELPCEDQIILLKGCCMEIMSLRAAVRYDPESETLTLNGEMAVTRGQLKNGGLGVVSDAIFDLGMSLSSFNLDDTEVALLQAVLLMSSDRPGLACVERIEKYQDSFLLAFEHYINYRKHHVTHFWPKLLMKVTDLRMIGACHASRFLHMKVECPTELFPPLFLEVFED
# In short: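 HepG2 cells were transiently transfected with GAL4-UAS multiplexed reporter units expressing chimeric NR-Gal4 proteins, dosed 24 h; reporter mRNA was quantified by RT-PCR, fluorescent labeling, HpaI digestion and capillary electrophoresis, fitted for gain of signal versus DMSO.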
# [10] = ATG_XTT_Cytotoxicity_XSP2: Cytotoxicity Assessment in the Attagene TRANS-FACTORIAL Multi-Species (XSP2) HepG2 Assay (AID 2283837)
# In short: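 XTT-based cell number read-out in human HepG2 liver cells carrying transfected reporter units, measured 24 h after chemical dosing. Activity is signal loss versus DMSO baseline.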
smiles,measurement,setting,value
CCc1cc(C(C)(C)C)c(O)c(C(C)(C)C)c1,outcome,[1],inactive
same,outcome,[2],inactive
CCCCCC(C=O)=Cc1ccccc1,outcome,[1],inactive
same,outcome,[2],inactive
COc1ccc(N=Nc2cc(C)c(N=Nc3ccc(S(=O)(=O)O)cc3)cc2OC)cc1,outcome,[1],inactive
same,outcome,[2],inactive
CCCCCCC(=O)c1ccccc1,outcome,[1],inactive
same,outcome,[2],inactive
COc1ccc(OC)c(N=Nc2c(O)ccc3ccccc23)c1,outcome,[3],inactive
same,outcome,[4],inactive
same,outcome,[5],inactive
C=C1CC[C@H](O)C/C1=C/C=C1\CCC[C@]2(C)[C@@H]([C@H](C)/C=C/[C@H](C)C(C)C)CC[C@@H]12,outcome,[1],inactive
same,outcome,[2],inactive
CCCCCCCCSCCO,outcome,[1],inactive
same,outcome,[2],inactive
BrCc1cccc(Oc2ccccc2)c1,outcome,[6],inactive
same,outcome,[7],inactive
same,outcome,[8],inactive
same,outcome,[9],inactive
same,outcome,[1],inactive
same,outcome,[2],inactive
Cc1ccc(S(=O)(=O)Oc2ccc(N=Nc3ccc(-c4ccc(N=Nc5c(O)ccc6cc(S(=O)(=O)O)cc(S(=O)(=O)O)c56)c(C)c4)cc3C)cc2)cc1,outcome,[1],inactive
same,AC50,[2],13 µM (active)
C[C@H]1O[C@@H](O[C@H]2[C@@H](O)C[C@H](O[C@H]3[C@@H](O)C[C@H](O[C@H]4CC[C@@]5(C)[C@H](CC[C@@H]6[C@@H]5C[C@@H](O)[C@]5(C)[C@@H](C7=CC(=O)OC7)CC[C@]65O)C4)O[C@@H]3C)O[C@@H]2C)C[C@H](O)[C@@H]1O,AC50,[1],1.12 µM (active)
same,outcome,[2],inactive
O=C(c1ccccc1)C(O)c1ccccc1 (stereo not drawn),outcome,[1],inactive
same,outcome,[2],inactive
CCc1cc(Cc2cc(CC)cc(C(C)(C)C)c2O)c(O)c(C(C)(C)C)c1,outcome,[1],inactive
O=[N+]([O-])c1ccc(O)cc1C(F)(F)F,outcome,[1],inactive
same,outcome,[2],inactive
OCC#CCO,outcome,[1],inactive
same,outcome,[2],inactive
OC[C@H]1O[C@@H]2O[C@H]3[C@H](O)[C@@H](O)[C@@H](O[C@H]4[C@H](O)[C@@H](O)[C@@H](O[C@H]5[C@H](O)[C@@H](O)[C@@H](O[C@H]6[C@H](O)[C@@H](O)[C@@H](O[C@H]7[C@H](O)[C@@H](O)[C@@H](O[C@H]8[C@H](O)[C@@H](O)[C@@H](O[C@H]9[C@H](O)[C@@H](O)[C@@H](O[C@H]1[C@H](O)[C@H]2O)O[C@@H]9CO)O[C@@H]8CO)O[C@@H]7CO)O[C@@H]6CO)O[C@@H]5CO)O[C@@H]4CO)O[C@@H]3CO,outcome,[1],inactive
same,outcome,[2],inactive
C=C[Si]1(C)O[Si](C)(C=C)O[Si](C)(C=C)O[Si](C)(C=C)O1 (stereo not drawn),outcome,[3],inactive
same,outcome,[4],inactive
same,AC50,[5],87.1 µM (active)
O=C(CC(=O)c1ccccc1)c1ccccc1,outcome,[1],inactive
same,outcome,[2],inactive
O=C(Nc1ccc2c(O)c(N=Nc3ccc(N=Nc4ccc(S(=O)(=O)O)cc4)cc3)c(S(=O)(=O)O)cc2c1)c1ccccc1,outcome,[4],inactive
same,outcome,[5],inactive
O=c1c(O)c(-c2ccc(O)cc2)oc2cc(O)cc(O)c12,outcome,[6],inactive
same,outcome,[10],inactive
same,outcome,[7],inactive
same,outcome,[8],inactive
same,outcome,[9],inactive
same,outcome,[1],inactive
same,outcome,[2],inactive
Cc1cc(=O)oc2cc(N(C)C)ccc12,outcome,[6],inactive
same,outcome,[10],inactive
same,outcome,[7],inactive
same,outcome,[8],inactive
same,outcome,[9],inactive
CCCCCCCCc1ccc(S(=O)(=O)O)cc1,outcome,[1],inactive
same,outcome,[2],inactive
CCCCCCCCCCCCN1CCCCCC1=O,outcome,[1],inactive
same,outcome,[2],inactive
Clc1ccc(C(c2ccccc2Cl)C(Cl)Cl)cc1 (stereo not drawn),outcome,[6],inactive
same,AC50,[10],100 µM (active)
same,outcome,[7],inactive
same,outcome,[8],inactive
same,outcome,[9],inactive
same,outcome,[1],inactive
same,outcome,[2],inactive
CCCCCCCCCCCCCCN(CCO)CCO,outcome,[1],inactive
same,outcome,[2],inactive
CC=Cc1ccc(OC)c(OC)c1,outcome,[3],inactive
same,outcome,[4],inactive
same,outcome,[5],inactive
CCCCCCCCC=CCCCCCCCC1=NCCN1CCO,outcome,[1],inactive
same,outcome,[2],inactive
c1ccc(Oc2ccccc2)cc1,outcome,[1],inactive
same,outcome,[2],inactive
CCCCC(CC)COC(=O)c1ccc(O)cc1 (stereo not drawn),outcome,[6],inactive
same,outcome,[8],inactive
same,outcome,[9],inactive
same,AC50,[1],10.4 µM (active)
same,AC50,[2],83.9 µM (active)
[O-]n1ccccc1=S.[O-]n1ccccc1=S.[Zn+2],AC50,[1],18.1 µM (active)
same,outcome,[2],inactive
CC(CN=Cc1ccccc1O)N=Cc1ccccc1O (stereo not drawn),outcome,[1],inactive
same,outcome,[2],inactive
Oc1ccc2cc(SSc3ccc4cc(O)ccc4c3)ccc2c1,AC50,[6],154 µM (active)
same,outcome,[6],inactive
same,outcome,[10],inactive
same,AC50,[7],132 µM (active)
same,outcome,[7],inactive
same,AC50,[8],160 µM (active)
same,outcome,[8],inactive
same,AC50,[9],100 µM (active)
same,outcome,[9],inactive
C=C(C)C(=O)OCCOC1CC2CC1C1C=CCC21 (stereo not drawn),outcome,[1],inactive
same,outcome,[2],inactive
O=CCc1ccccc1,outcome,[2],inactive
CCOC(=O)[C@@H](C)Oc1ccc(Oc2nc3ccc(Cl)cc3o2)cc1,outcome,[1],inactive
same,outcome,[2],inactive
CCOc1ccc(N=Nc2ccc(C=Cc3ccc(N=Nc4ccc(OCC)cc4)cc3S(=O)(=O)O)c(S(=O)(=O)O)c2)cc1,outcome,[1],inactive
same,outcome,[2],inactive
OCc1cccc(Oc2ccccc2)c1,outcome,[6],inactive
same,outcome,[10],inactive
same,outcome,[7],inactive
same,outcome,[8],inactive
same,outcome,[9],inactive
